Measurements: PubChem BioAssay (NCATS)
Results filed as inconclusive are left out. The source made the active and inactive calls. Calls follow the shape of the dose curve; as a rule, active = well fitted inhibition curve with a large enough effect; inconclusive = small, poorly fitted or top-dose-only effect; inactive = flat fitted curve, though single readings scatter.

Legend:
Test in all cases: qHTS profiling for inhibitors of Plasmodium falciparum proliferation (AID 504749); also: nearly all actives have a fitted effect of over 60% in size
Conditions in all cases: P. falciparum in erythrocytes, SYBR Green DNA, 72 h; series mostly up to 28.7 µM
[1] = system: AA1029
How it was run: (§1)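 Three-day growth assay of blood-stage parasites in erythrocytes (0.3% parasitemia, 2.5% hematocrit) at 37 C, 5% CO2, quantified by SYBR Green DNA staining after overnight detergent lysis.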

[2] = system: ATS95
How it was run: as §1

[3] = system: C2A
How it was run: as §1

[4] = system: CP211
How it was run: as §1

[5] = system: CP215
How it was run: as §1

[6] = system: CP217
How it was run: as §1

[7] = system: CP250
How it was run: as §1

[8] = system: CP252
How it was run: as §1

[9] = system: CP256
How it was run: as §1

[10] = system: CP260
How it was run: as §1

[11] = system: CP269
How it was run: as §1

[12] = system: CP315
How it was run: as §1

[13] = system: CP325
How it was run: as §1

[14] = system: CP329
How it was run: as §1

[15] = system: ECU
How it was run: as §1

[16] = system: N140
How it was run: as §1

[17] = system: P93_24
How it was run: as §1

[18] = system: PAD
How it was run: as §1

[19] = system: SC27B
How it was run: as §1

[20] = system: TAB165
How it was run: as §1

Measured: Potency
Potency is read from the fitted curve at half-maximal effect.

CCN1C[C@]2(COC)[C@H](O)C[C@H](OC)[C@]34C1C([C@H](OC)[C@H]23)[C@]1(OC(C)=O)C2[C@@H](OC(=O)c3ccccc3)C(O)(C[C@H]24)[C@@H](OC)[C@@H]1O
inactive: all assays above

O=C(O)c1ccccc1-c1c2cc(Br)c(=O)cc-2oc2[c]([Hg])c(O)c(Br)cc12
inactive: all assays above

CC(C)[C@@]1(NC(=O)[C@H]2CC3c4cccc5[nH]cc(c45)C[C@H]3N(C)C2)O[C@@]2(O)C3CCCN3C(=O)[C@@H](Cc3ccccc3)N2C1=O (stereo not given in full)
active: [1] 3.16 µM | [2] 3.16 µM | [3] 6.31 µM | [4] 6.01 µM | [5] 5.36 µM | [6] 3.98 µM | [7] 12.6 µM | [8] 3.98 µM | [9] 7.94 µM | [10] 3.16 µM | [11] 4.26 µM | [12] 9.53 µM | [13] 9.53 µM | [14] 13.5 µM | [15] 1.41 µM | [16] 0.447 µM | [17] 0.891 µM | [18] 1.12 µM | [19] 2 µM | [20] 0.562 µM
